PubChem BioAssay (NCATS)
Results filed as inconclusive are left out. The source made the active and inactive calls. Unless noted, calls follow the shape of the dose curve; as a rule, active = well fitted curve in either direction with a large enough effect (not every such curve was filed as active); inconclusive = small, poorly fitted or top-dose-only effect, or another doubt; inactive = flat fitted curve, though single readings scatter.

How the values were obtained:
[1] = biological target: Lysosomal acid glucosylceramidase (Homo sapiens) (UniProt P04062); assay: Glucocerebrosidase-p2 (AID 348; in the data active = potency below about 10 µM; also: potency is read from the fitted curve at half-maximal effect); conditions: purified GBA, blue fluorogenic substrate, 40 min
Outline: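 Normal human glucocerebrosidase (0.2 nM) with blue fluorogenic substrate (80 uM final) in citrate/phosphate pH 5.9 with 10mM sodium taurocholate, 0.01% tween-20; 40 min RT, NaOH/glycine stop; fluorescence Ex 365/Em 440; AC50 from a titration from 0.6 nM upwards.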

[2] = AP1 Signaling Pathway (AID 357); conditions: ME-180 AP-1-bla reporter, EGF-induced, beta-lactamase ratio, 5 h; at 7.69 µM (top of the series) unless noted;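 also: ME-180 reporter cells stimulated with EGF at its EC50 level; % is scaled to controls: 0 for no effect and ±100 for the full control effect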
Outline: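 Read-out was the 460nm/530nm emission ratio (excitation 405nm) after CCF4 loading for 2.5 hours at room temperature. Cells carried an AP-1-driven beta-lactamase reporter, were stimulated with EC50 EGF plus compound for 5 hours, and AC50 values came from titrations.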

[3] = biological target: Cytochrome P450 1A2 (Homo sapiens) (UniProt P05177); assay: p450-cyp1a2 (AID 410; calls by dose curve; also: potency is read from the fitted curve at half-maximal effect;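 as to activity change, negative = inhibition: -100% = full effect of reference inhibitor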); conditions: recombinant CYP1A2, luciferin-ME demethylation, luminescence; series mostly up to 57 µM
Outline: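 Luminescent demethylation readout: Luciferin-ME (100uM, equal to Km) turned over by 20nM CYP1A2 for 60 min at room temperature after NADPH regeneration addition, following 10 min compound preincubation. Normalization used 57 uM furafylline as full inhibition.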

[4] = Stat Signaling Pathway (AID 446); conditions: ME-180 (cervical carcinoma) SIE beta-lactamase reporter, IL-6 stimulated, 5 h; at 7.69 µM (top of the series) unless noted;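 also: ME-180 cervical cancer cells given 40 pM IL-6 alongside compound; SIE-controlled beta-lactamase reporter measured as 460/530 nm FRET emission ratio; % is scaled to controls: 0 for no effect and ±100 for the full control effect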
Outline: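 Emission at 460 and 530 nm (excitation 405 nm) reports SIE-controlled beta-lactamase in ME-180 cells. Cells received compound with 40 pM IL-6 for 5 hrs at 37 C; data scaled between 300 pM IL-6 and 125 nM JAK-inhibitor controls.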

[5] = biological target: Glucocorticoid receptor (Homo sapiens) (UniProt P04150); assay: GR-EFC Redistribution (AID 451; calls by dose curve; also: potency is read from the fitted curve at half-maximal effect); conditions: CHO-K1 GR-EFC translocation, beta-gal luminescence, 2 h
Outline: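 CHO-K1 cells stably expressing nuclear-localized β-gal enzyme acceptor and GR fused C-terminally to the enzyme donor fragment; ligand-driven nuclear translocation restores β-gal by complementation. Compounds titrated up to 46 uM final, 2 h at 37 °C; luminescence read.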

[6] = biological target: Mitogen-activated protein kinase 10 (Mus musculus) (UniProt Q61831); assay: JNK3 AlphaScreen Assay (AID 530); conditions: JNK3 lysate, c-Jun phosphorylation; series mostly up to 57.1 µM;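 also: kinase came from lysate of stimulated human HepG2 cells; signal reports phosphorylation of biotinylated GST-cJun 1-79 at Ser73 with 10 µM ATP; % is scaled to controls: 0 for no effect and ±100 for the full control effect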
Outline: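 Phosphorylation of biotinylated GST-cJun(1-79) at Ser73 is measured by AlphaScreen proximity luminescence. Enzyme is JNK3 in HepG2 lysates activated with interleukin-1beta and tumor necrosis factor alpha; ATP is 10 uM final.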

[7] = biological target: 3',5'-cyclic-AMP phosphodiesterase 4B (Homo sapiens) (UniProt Q07343); assay: qHTS Assay for Inhibitors of PDE-IV (AID 607; active = well fitted activation curve with a large enough effect in the main read-out, with a control signal flat, not every such curve was filed as active; also: % of control where 0% means no effect); conditions: HEK293 ACTOne CNG channel cells, membrane potential fluorescence; series mostly up to 22.9 µM
Outline: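 The readout is membrane depolarisation from a cAMP-sensing CNG channel, detected with a potential dye at ex 535/em 590. Cells were HEK293-derived (endogenous PDE-IV) at 1000 cells/well, titrated up to 22.9 uM final.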

[8] = qHTS Assay for Lipid Storage Modulators (AID 1519; calls by dose curve); conditions: Drosophila S3 cells, BODIPY lipid droplet/cell ratio, laser cytometry, cells loaded with oleic acid; for activity change, negative = inhibition: at 57.5 µM (top of the series)
Outline: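 Cells seeded at 5,000 per well were treated with compounds over a concentration series and loaded with oleic acid (400 uM, as added). Lipid droplet fluorescence (488 nm excitation, 500-530 nm channel) was read by laser-scanning cytometry and normalized to 20 uM Triacsin C.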

[9] = Primary qHTS for small molecule stabilizers of the endoplasmic reticulum resident proteome: Secreted ER Calcium Modulated Protein (SERCaMP) assay (AID 1508630; active = well fitted curve in the direction sought with a large enough effect; an effect the other way counts as inactive or inconclusive; also: % is scaled to controls: 0 for no effect and ±100 for the full control effect); conditions: SH-SY5Y GLuc-SERCaMP (Gaussia luciferase released on ER calcium loss) secretion, thapsigargin, luminescence; series mostly up to 38.4 µM
Outline: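 The SH-SY5Y reporter protocol was run at 3 concentrations up to 38.3 uM (primary) or 11 concentrations (follow-up): 16 h compound, 100 nM thapsigargin for 4 h, then extracellular luciferase luminescence.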

[10] = biological target: Cytochrome P450 2C9 (Homo sapiens) (UniProt P11712); assay: qHTS Assay for Inhibitors and Substrates of Cytochrome P450 2C9 (AID 883; active = well fitted curve in the direction sought with a large enough effect; an effect the other way counts as inactive or inconclusive; also: nearly all actives have a fitted effect of over 60% in size; also: potency is read from the fitted curve at half-maximal effect); conditions: recombinant CYP2C9, luciferin-H luminescence, 60 min; series mostly up to 57.1 µM
Outline: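 CYP2C9 deoxyluciferin hydroxylation, 37C, 60 min with NADPH regeneration; 10nM enzyme, 100uM Luciferin-H (KM). Glo detection reagent stopped reaction; luminescence normalized to sulphaphenazole (57uM) full inhibition.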

[11] = biological target: Cytochrome P450 3A4 (Homo sapiens) (UniProt P08684); assay: qHTS Assay for Activators of Cytochrome P450 3A4 (AID 885; active = well fitted curve in the direction sought with a large enough effect; an effect the other way counts as inactive or inconclusive; also: nearly all actives have a fitted effect of over 65% in size); conditions: recombinant CYP3A4, Luciferin-PPXE luminescence, 60 min; series mostly up to 57.1 µM
Outline: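 Activators are scored by enhanced luminescence from CYP3A4 conversion of luciferin-PPXE (25uM, equal to KM) to luciferin, after 60 min at RT with an NADPH-regenerating system.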

[12] = biological target: Cytochrome P450 2C19 (Homo sapiens) (UniProt P33261); assay: qHTS Assay for Inhibitors and Substrates of Cytochrome P450 2C19 (AID 899; active = well fitted curve in the direction sought with a large enough effect; an effect the other way counts as inactive or inconclusive; also: % is scaled to controls: 0 for no effect and ±100 for the full control effect; nearly all actives have a fitted effect of over 60% in size); conditions: recombinant CYP2C19, luciferin-H EGE luminescence; series mostly up to 57.1 µM
Outline: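 In 50mM KPO4, the reaction held 5nM enzyme and KM-level (10uM) Luciferin-H EGE; it ran 60 min at 37C after NADPH regeneration and a 10 min compound preincubation. Luminescence values were scaled to 57uM ketoconazole as complete inhibition.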

[13] = biological target: Cytochrome P450 2D6 (Homo sapiens) (UniProt P10635); assay: qHTS Assay for Inhibitors and Substrates of Cytochrome P450 2D6 (AID 891; active = well fitted curve in the direction sought with a large enough effect; an effect the other way counts as inactive or inconclusive; also: potency is read from the fitted curve at half-maximal effect; nearly all actives have a fitted effect of over 60% in size); conditions: recombinant CYP2D6, luciferin-ME EGE luminescence; series mostly up to 57.1 µM
Outline: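 Luminescent read-out of luciferin formed by 5 nM human CYP2D6 demethylating 30 uM Luciferin-ME EGE (Km level) over 60 min at room temperature after NADPH regeneration addition. Data normalized to full inhibition by 1.43 uM quinidine.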

[14] = measured here: cell count channel max response
[15] = measured here: lipid channel max response

Chain of Cytochrome P450 1A2 (Homo sapiens) (P05177 whole entry, looked up): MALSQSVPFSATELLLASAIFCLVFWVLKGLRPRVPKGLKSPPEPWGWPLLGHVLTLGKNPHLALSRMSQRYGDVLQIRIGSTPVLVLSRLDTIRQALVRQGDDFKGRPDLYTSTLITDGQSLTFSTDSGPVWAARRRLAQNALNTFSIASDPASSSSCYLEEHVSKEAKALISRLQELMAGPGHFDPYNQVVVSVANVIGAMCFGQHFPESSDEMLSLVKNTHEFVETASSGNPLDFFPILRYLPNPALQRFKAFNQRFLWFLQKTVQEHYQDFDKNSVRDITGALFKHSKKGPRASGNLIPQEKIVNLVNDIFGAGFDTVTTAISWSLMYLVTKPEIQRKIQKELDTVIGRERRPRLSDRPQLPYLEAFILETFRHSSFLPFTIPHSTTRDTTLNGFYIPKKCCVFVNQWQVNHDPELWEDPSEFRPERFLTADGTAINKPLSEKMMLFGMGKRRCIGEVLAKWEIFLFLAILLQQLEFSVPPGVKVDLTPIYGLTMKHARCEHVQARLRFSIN
Chain of Glucocorticoid receptor (Homo sapiens) (P04150 whole entry, looked up, the tested form may be a part): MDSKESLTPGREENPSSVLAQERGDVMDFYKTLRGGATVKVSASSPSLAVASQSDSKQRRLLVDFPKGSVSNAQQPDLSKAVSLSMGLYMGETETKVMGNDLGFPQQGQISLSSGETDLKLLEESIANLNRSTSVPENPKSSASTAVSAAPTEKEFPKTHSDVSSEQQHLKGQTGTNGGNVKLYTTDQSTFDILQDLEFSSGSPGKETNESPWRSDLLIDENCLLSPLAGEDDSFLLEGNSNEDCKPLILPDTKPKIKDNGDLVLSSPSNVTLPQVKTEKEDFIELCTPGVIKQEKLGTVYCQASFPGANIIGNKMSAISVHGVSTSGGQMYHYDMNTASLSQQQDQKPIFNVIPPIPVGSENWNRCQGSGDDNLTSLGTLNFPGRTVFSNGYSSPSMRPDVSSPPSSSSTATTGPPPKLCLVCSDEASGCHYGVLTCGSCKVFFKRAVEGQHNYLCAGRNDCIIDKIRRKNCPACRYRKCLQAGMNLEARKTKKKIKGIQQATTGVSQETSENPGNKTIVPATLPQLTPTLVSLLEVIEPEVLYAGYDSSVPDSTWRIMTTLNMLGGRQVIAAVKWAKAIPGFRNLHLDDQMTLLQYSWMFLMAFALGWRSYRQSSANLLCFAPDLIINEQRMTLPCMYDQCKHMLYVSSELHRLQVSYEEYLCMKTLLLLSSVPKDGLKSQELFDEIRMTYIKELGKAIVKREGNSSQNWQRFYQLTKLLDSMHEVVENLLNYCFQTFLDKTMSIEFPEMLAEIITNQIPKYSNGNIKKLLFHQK
Chain of 3',5'-cyclic-AMP phosphodiesterase 4B (Homo sapiens) (Q07343 whole entry, looked up): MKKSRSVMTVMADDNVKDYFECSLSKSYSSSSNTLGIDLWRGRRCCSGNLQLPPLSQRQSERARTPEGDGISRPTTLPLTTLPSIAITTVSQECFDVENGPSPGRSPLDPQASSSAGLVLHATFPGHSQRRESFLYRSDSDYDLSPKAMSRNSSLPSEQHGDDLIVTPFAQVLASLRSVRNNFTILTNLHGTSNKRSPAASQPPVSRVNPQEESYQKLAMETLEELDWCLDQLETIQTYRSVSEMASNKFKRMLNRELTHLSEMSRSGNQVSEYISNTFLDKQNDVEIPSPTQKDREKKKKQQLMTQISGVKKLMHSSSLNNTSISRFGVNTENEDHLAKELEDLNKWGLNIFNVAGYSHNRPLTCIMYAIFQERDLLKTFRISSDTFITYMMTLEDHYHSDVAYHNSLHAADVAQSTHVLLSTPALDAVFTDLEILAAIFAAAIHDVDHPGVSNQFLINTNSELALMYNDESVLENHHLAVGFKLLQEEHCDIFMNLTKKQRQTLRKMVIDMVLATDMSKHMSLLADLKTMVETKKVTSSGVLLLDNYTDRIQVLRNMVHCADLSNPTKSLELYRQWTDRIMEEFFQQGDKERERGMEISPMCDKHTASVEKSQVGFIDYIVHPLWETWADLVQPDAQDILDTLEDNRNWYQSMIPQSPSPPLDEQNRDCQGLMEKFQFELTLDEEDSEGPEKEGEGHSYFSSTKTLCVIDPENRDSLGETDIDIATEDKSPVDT
Chain of Lysosomal acid glucosylceramidase (Homo sapiens) (P04062 whole entry, looked up): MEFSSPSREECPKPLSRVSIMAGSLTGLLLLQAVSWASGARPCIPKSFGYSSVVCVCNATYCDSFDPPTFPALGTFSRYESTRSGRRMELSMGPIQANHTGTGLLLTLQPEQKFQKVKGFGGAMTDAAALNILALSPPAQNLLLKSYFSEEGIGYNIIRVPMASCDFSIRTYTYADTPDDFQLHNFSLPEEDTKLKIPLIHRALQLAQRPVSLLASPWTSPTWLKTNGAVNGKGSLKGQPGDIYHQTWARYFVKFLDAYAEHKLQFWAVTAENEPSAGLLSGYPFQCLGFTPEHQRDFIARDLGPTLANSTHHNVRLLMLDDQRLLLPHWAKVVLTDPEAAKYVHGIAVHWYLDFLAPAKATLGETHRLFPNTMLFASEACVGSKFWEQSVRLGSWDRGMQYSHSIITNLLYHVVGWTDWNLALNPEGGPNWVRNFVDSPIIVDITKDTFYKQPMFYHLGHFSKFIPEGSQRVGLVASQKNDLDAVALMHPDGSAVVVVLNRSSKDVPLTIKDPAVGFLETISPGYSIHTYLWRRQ
Chain of Cytochrome P450 2C9 (Homo sapiens) (P11712 whole entry, looked up): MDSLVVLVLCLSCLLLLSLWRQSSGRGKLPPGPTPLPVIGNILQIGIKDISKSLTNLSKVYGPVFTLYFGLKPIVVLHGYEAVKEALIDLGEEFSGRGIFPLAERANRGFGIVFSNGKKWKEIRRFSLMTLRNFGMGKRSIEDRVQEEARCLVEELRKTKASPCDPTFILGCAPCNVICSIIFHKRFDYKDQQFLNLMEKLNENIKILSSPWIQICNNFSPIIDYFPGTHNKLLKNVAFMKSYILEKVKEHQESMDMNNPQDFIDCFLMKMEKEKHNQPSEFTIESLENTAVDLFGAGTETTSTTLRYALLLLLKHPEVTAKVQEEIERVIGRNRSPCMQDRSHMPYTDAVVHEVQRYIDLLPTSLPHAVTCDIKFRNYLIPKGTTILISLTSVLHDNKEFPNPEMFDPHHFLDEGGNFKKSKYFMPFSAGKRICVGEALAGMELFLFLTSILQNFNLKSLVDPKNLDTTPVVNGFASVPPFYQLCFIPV
Chain of Cytochrome P450 3A4 (Homo sapiens) (P08684 whole entry, looked up): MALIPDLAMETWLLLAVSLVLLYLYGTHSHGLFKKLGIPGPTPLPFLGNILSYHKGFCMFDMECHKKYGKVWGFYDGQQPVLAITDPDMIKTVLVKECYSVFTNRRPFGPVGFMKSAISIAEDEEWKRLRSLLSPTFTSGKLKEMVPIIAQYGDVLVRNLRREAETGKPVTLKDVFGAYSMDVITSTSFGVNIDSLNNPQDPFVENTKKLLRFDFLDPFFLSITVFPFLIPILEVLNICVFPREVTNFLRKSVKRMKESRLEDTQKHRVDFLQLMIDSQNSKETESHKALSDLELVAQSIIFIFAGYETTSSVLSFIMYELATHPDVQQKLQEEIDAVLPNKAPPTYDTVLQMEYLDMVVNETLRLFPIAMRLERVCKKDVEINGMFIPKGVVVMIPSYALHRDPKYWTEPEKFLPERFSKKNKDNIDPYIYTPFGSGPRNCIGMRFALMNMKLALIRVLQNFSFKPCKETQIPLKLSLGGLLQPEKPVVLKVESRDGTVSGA
Chain of Cytochrome P450 2C19 (Homo sapiens) (P33261 whole entry, looked up): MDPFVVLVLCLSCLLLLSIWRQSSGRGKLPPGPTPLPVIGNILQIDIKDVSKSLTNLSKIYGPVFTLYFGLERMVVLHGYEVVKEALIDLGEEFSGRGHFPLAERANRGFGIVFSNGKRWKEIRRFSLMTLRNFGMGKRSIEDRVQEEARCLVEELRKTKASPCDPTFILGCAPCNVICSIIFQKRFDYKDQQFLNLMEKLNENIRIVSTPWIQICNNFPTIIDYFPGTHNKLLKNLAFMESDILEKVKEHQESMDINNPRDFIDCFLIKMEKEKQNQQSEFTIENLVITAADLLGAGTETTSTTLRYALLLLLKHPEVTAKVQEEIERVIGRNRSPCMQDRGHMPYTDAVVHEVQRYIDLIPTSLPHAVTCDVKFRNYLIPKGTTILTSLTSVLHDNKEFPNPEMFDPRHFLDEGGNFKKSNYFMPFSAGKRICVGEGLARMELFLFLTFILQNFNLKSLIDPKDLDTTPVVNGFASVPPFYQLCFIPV
Chain of Cytochrome P450 2D6 (Homo sapiens) (P10635 whole entry, looked up): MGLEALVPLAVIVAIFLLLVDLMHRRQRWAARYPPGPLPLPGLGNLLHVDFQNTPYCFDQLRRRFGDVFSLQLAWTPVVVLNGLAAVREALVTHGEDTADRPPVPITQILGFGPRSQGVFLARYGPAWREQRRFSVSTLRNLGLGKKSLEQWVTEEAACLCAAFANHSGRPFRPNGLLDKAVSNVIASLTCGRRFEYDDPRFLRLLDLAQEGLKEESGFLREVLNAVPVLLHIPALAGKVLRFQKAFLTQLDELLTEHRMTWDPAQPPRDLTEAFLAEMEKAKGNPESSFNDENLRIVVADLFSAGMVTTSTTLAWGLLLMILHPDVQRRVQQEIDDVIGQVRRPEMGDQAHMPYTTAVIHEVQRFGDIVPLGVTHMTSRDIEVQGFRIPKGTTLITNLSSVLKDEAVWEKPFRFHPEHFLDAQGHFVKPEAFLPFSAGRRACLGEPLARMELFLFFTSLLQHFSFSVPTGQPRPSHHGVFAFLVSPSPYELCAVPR

O=C(c1csnn1)N1CCC2(CC1)CCN(C(c1ccccc1)c1ccccc1)CC2
inactive: Potency [1] > 11.4 µM | activity change, negative = inhibition [2] -5.85% | Potency [3] | activity, negative = inhibition [4] 4.86% | Potency [5] > 46 µM | Potency [6] | Potency [7] | activity change, negative = inhibition [8] -2.09% | outcome [9]
3.93%: max response [8, 14]
2.32%: max response [8, 15]

N#Cc1ccc(CN2CCCC3(CCN(C(=O)c4ccncc4)CC3)C2)cc1
7.34%: max response [8, 15]
inactive: Potency [1] > 11.4 µM | activity change, negative = inhibition [2] -16.7% | Potency [3] | activity, negative = inhibition [4] 1.22% | Potency [5] > 46 µM | Potency [6] | Potency [7] | Potency [10] | Potency [11] | Potency [12] | activity change, negative = inhibition [8] 2.04% | outcome [9]
4.42%: max response [8, 14]

O=C(c1ccncc1)N1CCC2(CCCN(C(c3ccccc3)c3ccccc3)C2)CC1
active: Potency [3] 0.2 µM | Potency [10] 5.01 µM | Potency [13] 0.0398 µM
17.9%: max response [8, 15]
inactive: Potency [1] > 11.4 µM | activity change, negative = inhibition [2] 22.9% | activity, negative = inhibition [4] 11.1% | Potency [5] > 46 µM | Potency [6] | Potency [7] | Potency [11] | activity change, negative = inhibition [8] 2.92% | outcome [9]
12.6%: max response [8, 14]

O=S(=O)(c1ccccc1)N1CCC2(CCN(Cc3nccs3)CC2)CC1
inactive: Potency [1] > 11.4 µM | activity change, negative = inhibition [2] 19.1% | Potency [3] | activity, negative = inhibition [4] -4.54% | Potency [5] > 46 µM | Potency [6] | Potency [7] | activity change, negative = inhibition [8] 0.281% | outcome [9]
4.88%: max response [8, 14]
7.01%: max response [8, 15]

Cc1noc(C)c1C(=O)N1CCC2(CCCN(Cc3ccc(C#N)cc3)C2)CC1
33.4%: max response [8, 15]
22.7%: max response [8, 14]
inactive: Potency [1] > 11.4 µM | activity change, negative = inhibition [2] 4.42% | Potency [3] | activity, negative = inhibition [4] 3.17% | Potency [5] > 46 µM | Potency [6] | Potency [7] | activity change, negative = inhibition [8] 6.31% | outcome [9]

CN1CCC2(CC1)CCN(S(=O)(=O)c1ccccc1)CC2
9.03%: max response [8, 15]
inactive: Potency [1] > 11.4 µM | activity change, negative = inhibition [2] -4.78% | Potency [3] | activity, negative = inhibition [4] -1.02% | Potency [5] > 46 µM | Potency [6] | Potency [7] | activity change, negative = inhibition [8] -2.86% | outcome [9]
8%: max response [8, 14]

O=C(Oc1ccccc1)N1CCC2(CC1)CCN(c1ccncc1)CC2
inactive: Potency [1] > 11.4 µM | activity change, negative = inhibition [2] 9.96% | Potency [3] | activity, negative = inhibition [4] 16.5% | Potency [5] > 46 µM | Potency [6] | Potency [7] | activity change, negative = inhibition [8] 1.8% | outcome [9]
-5.74%: max response [8, 14]
-3.08%: max response [8, 15]
